Data on 15 molecules can be found in PubChem BioAssay (NCATS).

Records with an inconclusive call do not appear. A call without a number means that no potency is given here. The source made the active and inactive calls. The call rests on the fitted dose curve; tested in HEK293 reporter line.

The assay is described as follows: qHTS for Inhibitors of the Functional Ribonucleoprotein Complex (vRNP) of Lymphocytic Choriomeningitis Arenaviruses (LCMV): Viability assay - alamar blue signal for LCMV Primary Screen (AID 1347085). Further: nearly all actives have a fitted effect of over 80% in size. Conditions: alamar blue viability counter-screen, LCMV vRNP screen cells; series mostly up to 57.5 µM. (In general: qHTS replaces the single test concentration by a dilution series.)
Regarding `C[N+](C)(CCOc1ccccc1)Cc1cccs1`, the Potency entry was “inactive”.

Take `CC(=O)OCC(=O)[C@@]1(OC(C)=O)[C@@H](C)C[C@H]2[C@@H]3C[C@H](F)C4=CC(=O)C=C[C@]4(C)[C@@]3(F)[C@@H](O)C[C@@]21C`: the Potency entry was “inactive”.

With `COc1ccc(-c2cc(=O)c3c(O)cc(O[C@@H]4O[C@H](CO[C@@H]5O[C@@H](C)[C@H](O)[C@@H](O)[C@H]5O)[C@@H](O)[C@H](O)[C@H]4O)cc3o2)cc1O`, the Potency result is “inactive”.

Consider `CC(C)CN(C[C@@H](O)[C@H](Cc1ccccc1)NC(=O)O[C@H]1CO[C@H]2OCC[C@H]21)S(=O)(=O)c1ccc(N)cc1`, for which the Potency entry is “inactive”.

On to `O=C1c2ccccc2CCc2ccccc21`, for which the Potency entry is “inactive”.

In the case of `C[N+]1(C)[C@@H]2CC(OC(=O)[C@H](CO)c3ccccc3)C[C@H]1[C@@H]1O[C@@H]12` (stereo not given in full), the Potency result is “inactive”.

As to `NS(=O)(=O)c1cc(-c2nn[nH]n2)c(NCc2cccs2)cc1Cl`, the Potency entry is “inactive”.

`O=C(COCCOCCOCC(=O)Nc1c(I)cc(I)c(C(=O)O)c1I)Nc1c(I)cc(I)c(C(=O)O)c1I`: the Potency result is “inactive”.

On to `Cc1cc(NS(=O)(=O)c2ccc(N)cc2)nc(C)n1`, for which the Potency entry is “inactive”.

Consider `O=C(c1ccccc1)c1ccccc1`, for which the Potency result was “inactive”.

As for `CC(C)=CCC/C(C)=C/CC/C(C)=C/CCC(=O)OC/C=C(\C)CCC=C(C)C`, the Potency entry was “inactive”.

As to `COC(=O)N/N=C/c1c[n+]([O-])c2ccccc2[n+]1[O-]`, the Potency result was “inactive”.

`O=C(O)CSCC(=O)NC1CCSC1=O` (stereo not given): the Potency entry was “inactive”.

Take `CC(=O)NCc1c(I)c(NC(C)=O)c(I)c(C(=O)O)c1I`: the Potency entry is “inactive”.

Take `C[C@H](CS)C(=O)N1CCC[C@H]1C(=O)O`: the Potency result is “inactive”.
